Data as given in PubChem BioAssay (NCI).
The panel holds about 79,000 compounds, 15% with a hit somewhere; the sample as a whole holds those more often. A number with no mark means an inactive call. The source made the active and inactive calls. Cut-off read from the data, not from the text of the source: active = growth inhibition above about 70%; inactive = the rest.

Assays:
[1] = NCI Yeast Anticancer Drug Screen. Data for the rad50 strain (AID 155);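 note: 0% = growth of vehicle-only cultures of the same strain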; settings: S. cerevisiae rad50 strain growth inhibition, active compounds read high
How it was run: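 Cells are treated with compound, grown, and their growth is then scored against vehicle-only cultures of the same repair-deficient yeast strain.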

[2] = NCI Yeast Anticancer Drug Screen. Data for the mec2-1 strain (AID 157); settings: S. cerevisiae mec2-1 strain, active compounds read high
How it was run: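 mec2-1 yeast strain, carrying an alteration in DNA damage repair or cell cycle control, was exposed to compounds; growth inhibition was measured relative to vehicle-treated controls.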

[3] = NCI Yeast Anticancer Drug Screen. Data for the sgs1 mgt1 strain (AID 161);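 note: 0% = growth of cultures given vehicle only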; settings: S. cerevisiae sgs1 mgt1 strain, active compounds read high
How it was run: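 This yeast growth screen uses a strain with defined DNA-repair lesions; compound-treated growth is compared with vehicle-treated growth.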

[4] = NCI Yeast Anticancer Drug Screen. Data for the cln2 rad14 strain (AID 165);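 note: 0% = growth equal to vehicle treated cultures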; settings: S. cerevisiae cln2 rad14 strain, active compounds read high
How it was run: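 Yeast carrying cln2 and rad14 alterations (cell cycle control and DNA damage repair) were exposed to compounds. Growth inhibition was measured against vehicle-treated controls.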

[5] = NCI Yeast Anticancer Drug Screen. Data for the bub3 strain (AID 167); settings: S. cerevisiae bub3 mutant strain, active compounds read high
How it was run: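 Part of a panel of yeast mutants defective in DNA damage repair or cell cycle regulation. Each strain is grown with compound, and inhibition is calculated relative to solvent-treated cultures.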

[6] = NCI Yeast Anticancer Drug Screen. Data for the mlh1 rad18 strain (AID 175); settings: S. cerevisiae mlh1 rad18 strain growth inhibition, active compounds read high
How it was run: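 Growth inhibition of the yeast strain was measured after compound exposure and expressed relative to vehicle-treated controls. The strain carries defined defects in DNA damage repair.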

[7] = at 5.0 µM (retest, dose inferred, filed as 0.5)
[8] = at 50.0 µM (retest, dose inferred, filed as 5.0)

Row | Structure (SMILES) | growth inhibition [1, 7] [%] | growth inhibition [1, 8] | growth inhibition ([1]; at 50.0 µM) | growth inhibition [2, 7] [%] | growth inhibition [2, 8] | growth inhibition ([2]; at 50.0 µM) | growth inhibition [3, 7] [%] | growth inhibition [3, 8] | growth inhibition ([3]; at 50.0 µM) | growth inhibition [4, 7] [%] | growth inhibition [4, 8] | growth inhibition ([4]; at 50.0 µM) | growth inhibition [5, 7] [%] | growth inhibition [5, 8] | growth inhibition ([5]; at 50.0 µM) | growth inhibition [6, 7] [%] | growth inhibition [6, 8] | growth inhibition ([6]; at 50.0 µM)
1 | N=C(N)SCc1nc(-c2ccc(Cl)cc2)no1 | 18 | 77% (active) | 94.3% (active) | 8 | 57% | 87.5% (active) | 0 | 78% (active) | 90.1% (active) | 0 | 61% | 70% (active) | -4 | 72% (active) | 94% (active) | -10 | 64% | 84.9% (active)
2 | O=C(Nc1cccc(Cl)c1)c1ccc([N+](=O)[O-])cc1 | 10 | 8% | -8.65% | -11 | -6% | -10.8% | 6 | 4% | -12.7% | 4 | 17% | -27.4% | 23 | 32% | -6.8% | 17 | 26% | -0.9%
3 | O=C(N/C(=C\c1ccc(Cl)cc1)c1nc2ccccc2[nH]1)c1ccccc1 | 0 | 96% (active) | 97.3% (active) | -1 | 98% (active) | 97.5% (active) | 10 | 98% (active) | 96.8% (active) | -1 | 97% (active) | 96.5% (active) | 13 | 97% (active) | 98.1% (active) | 2 | 97% (active) | 96.7% (active)
4 | CCC(=O)OC1CCC(C2CCCCC2)CC1 (stereo not given) | 3 | 8% | -4.95% | 1 | 2% | -9.55% | 2 | 5% | 16.7% | 5 | 7% | -21.2% | 65 | 70% (active) | 61.1% | 4 | 10% | 36.8%
5 | CC(=O)OC1=C(CC(C)C)C(=O)c2ccccc2C1=O | 7 | 67% | 69.2% | 8 | 70% (active) | 59.2% | 7 | 88% (active) | 78.6% (active) | 1 | 55% | 51% | 6 | 78% (active) | 56.6% | 20 | 85% (active) | 73.5% (active)
6 | CCc1ccc2c(-c3ccccc3)c3ccccc3c(-c3ccccc3)c2c1 | 0 | -4% | -7.9% | 3 | -10% | -5.6% | 1 | 6% | -9.25% | -4 | -11% | 34.9% | -4 | -8% | 7.35% | -1 | -8% | 0.05%
7 | CCCNC(=O)c1cc2ccccc2cc1C(=O)OC | 59 | 90% (active) | 86% (active) | 48 | 90% (active) | 88.5% (active) | 51 | 95% (active) | 81.9% (active) | 49 | 74% (active) | 81.1% (active) | 68 | 94% (active) | 88.3% (active) | 65 | 94% (active) | 86.2% (active)
8 | COc1ccc(-c2nc(N)n(C)c2SSc2c(-c3ccc(OC)cc3)nc(N)n2C)cc1 | 2 | 26% | 23.6% | -4 | 26% | 5.2% | 28 | 27% | 2.5% | 6 | 30% | 6.95% | 41 | 50% | 3.6% | -2 | 28% | -15.6%
9 | O=C(NCCNCCNCCNC(=O)c1cc(-c2ccccc2)nc2ccccc12)c1cc(-c2ccccc2)nc2ccccc12 | -16 | 57% | 98.7% (active) | -10 | 63% | 99.2% (active) | -7 | 41% | 98.8% (active) | 18 | 64% | 99% (active) | -25 | 86% (active) | 99.2% (active) | -4 | 88% (active) | 99% (active)
10 | BrCc1ccc2ccc3ccc(CBr)nc3c2n1 | 2 | 83% (active) | 69.7% | 11 | 91% (active) | 43.5% | 11 | 95% (active) | 63.9% | -12 | 89% (active) | 24.8% | -4 | 94% (active) | 45% | 8 | 95% (active) | 64.8%
